aSyn yeast inh = qHTS of alpha-syn Inhibitors; Yeast expressing alpha-synuclein, growth rescue, BacTiter-Glo, 24 h; Potency, µM (doses to about 46.1 µM), without a hit: at the top dose growth rescue (activation), most hits filed as activators; 370,000 tested, 0.14% active; AID 652106, 2013; note: % of control where 0% means no effect; nearly all actives have a fitted effect of over 65% in size
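Galactose-induced alpha-syn yeast (OD600=0.02, raffinose-pregrown) + pinned cpd, 24 hr, 30 deg C; growth by BacTiter-Glo luminescence. Growth restoration scores as activation.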
Abeta rescue = qHTS for compounds that reverse cellular toxicity of Amyloid beta (A-beta) peptide in yeast: Primary Screen; Potency, µM (doses to about 46.1 µM), usual class: activators; AID 1347071, 2019; 410,000 tested, 0.063% active; yeast expressing A-beta42, growth rescue, OD600, 48 h; response scale: 0% DMSO, 100% iron-clioquinol control; note: nearly all actives have a fitted effect of over 55% in size
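Yeast growth medium received pinned compounds, then yeast cells expressing toxic A-beta were added; plates incubated at 30 C for 48 hr. Growth read as absorbance at 600 nm, normalized to DMSO and equimolar FeCl3 plus clioquinol controls.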
FUS yeast rescue = qHTS for Suppressors of FUS Proteinopathy: Primary screen using FUS-linked yeast assay | S. cerevisiae FUS-expressing, growth rescue, OD600, 24 h | Potency, µM (titrated, usually from 76.6 µM), most hits filed as activators | 390,000 tested, 0.24% active | AID 1347120, 2019;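 note: plate controls were DMSO vehicle for no effect and reference control for full effect; nearly all actives have a fitted effect of over 55% in size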
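Steps: raffinose overnight preculture; dilution to OD 0.005 in 2% galactose minimal medium; compound addition (concentration series); 24hr at 30C, 99% humidity; absorbance read at 600 nm.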
TDP-43 yeast inh = qHTS of TDP-43 Inhibitors; TDP-43 expressing yeast growth rescue, BacTiter-Glo, 24 h; Potency, µM (titrated, usually from 46.1 µM), for the others: at the top dose growth rescue (activation), actives largely listed as activators; 410,000 tested, 1.8% active; note: % of control where 0% means no effect; nearly all actives have a fitted effect of over 50% in size
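Cell-based yeast growth screen: TDP-43 expression induced in galactose, inoculum OD600=0.02 after raffinose pregrowth to mid-log. Read-out BacTiter-Glo luminescence at 24 hr, 30 deg C; inhibition of toxicity seen as signal increase.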
Numbers without * were called inactive; i = inactive; ? = inconclusive; nt = not tested or not shown; ! = a repeat was not active; [ ] = dose if it differs, or a comment. An excerpt weighted towards active compounds, which were near 2.1% of everything screened. Calls come from the whole dose curve; as a rule, active = well fitted curve in the direction sought with a large enough effect; inconclusive = small, poorly fitted or top-dose-only effect, or another doubt; inactive = no such curve, though single readings can be large; an effect the other way counts as inactive or inconclusive. Potency is the fitted concentration of half-maximal effect.

SMILES	aSyn yeast inh	Abeta rescue	FUS yeast rescue	TDP-43 yeast inh
O=C(Cc1ccc(F)cc1)c1ccc(O)cc1O	7%	i	i	13µM*
N#Cc1ccccc1NC(=O)COC(=O)c1cccs1	-7%	i	i	10µM*
O=C(CSc1nnc(COc2ccccc2)n1-c1ccccc1)Nc1ccc(S(=O)(=O)Nc2nccs2)cc1	nt	nt	20µM*	nt
CCOC(=O)C1CCN(C(=O)c2sc3nc(-c4ccccc4)cn3c2C)CC1	-2%	i	nt	?
CCCCCCCCN1C(=O)[C@H](CC(=O)NCc2ccc(OC)c(OC)c2)C[C@@]2(C(=O)OC)CC(C)(C)CC=C12	?	i	?	22µM*
O=C(NCc1cccc(Cl)c1)c1ccc2c(c1)OCCO2	1%	i	i	10µM*
CN1CCc2c(sc3nc(SCC(=O)N4CCCCC4)n(-c4ccccc4)c(=O)c23)C1	5.6µM*	i	i	-12%
O/N=C/c1ccnc(SCc2ccc(Cl)cc2)n1	1%	i	i	10µM*
Cc1ccc(OCC(=O)NCC(=O)OCc2cc(=O)n3nc(C(C)C)sc3n2)cc1	nt	i	i	-13%
Cc1ccc(C(=O)NCc2ccc3c(c2)OCO3)cc1C	-1%	i	i	?
COc1ccc(-c2nc(C)c(CCNC(=O)c3cccc(C)c3)s2)cc1OC	-6%	i	i	22µM*
Cc1cccc(CNC(=O)CCn2c(=O)c3cccn3c3ccc(F)cc32)c1	nt	i	i	-10%
CCCCCCCNC1=CC(=O)CC(c2ccccc2)C1 (centres undefined)	17%	i	i	20µM*
O=C(c1ccc(-c2ccc(Cl)cc2Cl)o1)N1CCOCC1	5%	i	i	18µM*
Cc1ccc(-c2nc3cccnc3o2)cc1NC(=O)COc1ccc(Cl)cc1C	-3%	i	i	12%
CN1CCN(S(=O)(=O)c2cccc(C(=O)Oc3ccccc3Cl)c2)CC1	3%	i	i	19%
c1ccc(CNc2ncnc3scc(-c4cccs4)c23)nc1	11%	i	i	18µM*
COc1ccc(Cl)cc1NC(=O)NN1CCN(C)CC1	6%	i	i	9%
N#CCC(=O)N1CC2(CC(c3cccc(NC(=O)COc4ccc(Cl)cc4)c3)=NO2)C[C@@H]1C(N)=O (some centres undefined)	2%	i	i	1%
COc1ccc(N2CC(C(=O)Nc3nnc(SCC(=O)NCC4CCCO4)s3)CC2=O)cc1 (centres undefined)	-3%	i	?	-2%
O=C(NCCCc1ccccc1)c1nn(-c2ccccc2)nc1CO	nt	i	i	27%
COc1cc2c(cc1OC)/C(=C/c1ccc(Br)cc1)C(=O)OC2	16%	i	?	13µM*
Cc1cc(C)nc(N(C#N)CCOc2ccccc2)n1	?	i	i	13µM*
CCN(CC(=O)Nc1ccc(S(=O)(=O)N2CCCC2)cc1)CC(=O)Nc1ccccc1C(F)(F)F	2%	i	i	16%
N/C(=N\OC(=O)CC1CCCCC1)c1cccc([N+](=O)[O-])c1	-12%	i	i	?
SMILES	aSyn yeast inh	Abeta rescue	FUS yeast rescue	TDP-43 yeast inh
Cc1ccc(S(=O)(=O)CCC(=O)c2ccc(O)cc2O)cc1	7%	i	i	14µM*
COc1ccccc1NC(=O)CSc1ccc(-c2cccs2)nn1	-18%	i	i	22µM*
O=C(O)c1ccc(N/N=C/c2ccc(-c3cccc(Cl)c3)o2)cc1	-16%	i	i	18µM*
O=C(Nc1ccccc1-c1nc2ccccc2s1)C1=COCCO1	1%	i	nt	16%
CCOC(=O)C1=C(c2ccccc2)NC(=S)NC1c1ccc(C)c([N+](=O)[O-])c1 (centres undefined)	-4%	i	nt	6%
CCC(=O)NC(c1ccco1)c1cc(Cl)c2cccnc2c1O (centres undefined)	11µM*	i	i	17%
O=C(O)c1ccc(N/N=C/c2ccc(C(F)(F)F)cc2)cc1	-60%	i	i	-94%
CC(=O)c1cc(-c2cccc(Cl)c2O)c(=O)n2c1CCC2	nt	nt	i	nt
Cc1ccc(N2CC(C(=O)Nc3ccc(S(=O)(=O)Nc4ncccn4)cc3)CC2=O)cc1C (centres undefined)	5%	i	i	13%
Cn1cnc2c1c(=O)n(Cc1ccc(Cl)cc1Cl)c(=O)n2C	14%	i	i	22µM*
C/C(=N\NC(=S)NCc1ccccc1)c1ccccc1	-5%	3.5µM*	i	0%
COc1cccc(CCNS(=O)(=O)c2c(C)n[nH]c2C)c1	nt	nt	i	nt
COc1ccc(OC)c(NC(=O)CC2SC(=Nc3ccccc3)N(CCc3ccccn3)C2=O)c1 (centres undefined)	8%	i	35µM*	2%
Cc1ccc(N2CCN(C(=O)c3ccccc3Br)CC2)c(C)c1	6%	i[9.22 µM]	i	16µM*
CCC(Oc1ccccc1)C(=O)Nc1nnc(S(=O)(=O)N2CCCCC2)s1 (centres undefined)	11%	i	?	8%
C[C@]12CC[C@@H]3c4ccc(OC(=O)c5ccccc5)cc4CC[C@H]3[C@@H]1CC[C@@H]2O	6%	i	i	18%
CCOC(=O)C1=C(C)OC(=Cc2ccccc2)C1=O	-1%	i	i	0%
CC(C)(C)NC(=S)Nc1ccc(Br)cc1	-18%	i	i	16µM*
CCc1ccc(OC)c(-c2csc(N)n2)c1	-23%	i	i	16%
COc1ccc2c(c1)-c1c(ssc1=S)C(C)(C)N2	2%	i	i	18µM*
N/C(=N\OC(=O)CCCOc1ccccc1)c1ccccc1	1%	i	i	25µM*
C[C@H](CO)N1C[C@H](C)[C@@H](CN(C)C(=O)Nc2ccc(C(F)(F)F)cc2)Oc2c(NC(=O)NC3CCCCC3)cccc2C1=O	7%	i	28µM*	-2%
COC1=C[C@H](C(=O)NCc2ccccc2)[C@H](C)[C@@H](c2ccccc2)CC1=O	nt	nt	i	nt
COc1ccc(CNc2nc3c(-c4ccc(C)cc4)nnn3c3ccccc23)cc1	nt	i	i	22%
CN(C(=O)COC(=O)c1ccccc1OCC(=O)Nc1ccc(Br)cc1)c1ccccc1	5%	nt	nt	nt
SMILES	aSyn yeast inh	Abeta rescue	FUS yeast rescue	TDP-43 yeast inh
Cc1ccc(OCC(=O)Nc2cc(-c3cccc(C)c3)nn2-c2ccccc2)cc1	nt	i	i	16%
COc1ccc(C2N(c3ccc(Cl)cc3)N=C(C(C)=O)N(C)N2C(C)=O)cc1 (centres undefined)	2%	i	i	22µM*
O=C(CCl)NC1CCCCN(Cc2ccc(OC(F)(F)F)cc2)C1=O (centres undefined)	nt	nt	i	nt
CC(=O)Nc1ncc2c(n1)CC(c1ccco1)CC2=O (centres undefined)	-4%	i	i	-1%
Nc1ncc2c(n1)CC(c1ccco1)CC2=O (centres undefined)	1%	i	i	14µM*
O=C(CCS(=O)(=O)c1nc(-c2ccc3c(c2)OCO3)cc(C(F)(F)F)n1)Nc1ccc(F)cc1F	nt	i	i	13µM*
